# VHR inh abs: VHR1 phosphatase inhibitors, primary screen, biochemical, absorbance, uHTS; recombinant VHR phosphatase, pNPP absorbance; 290,000 compounds, 0.52% hits; AID 1654, 2009; Dual specificity protein phosphatase 3 (Homo sapiens), P51452; inhibition, % at 13.3 µM; in the data active = inhibition above about 50%
# PrPC TRFRET: inhibitors of human cell surface prion protein PrPC, primary screen, cell-based, TR-FRET; Major prion protein (Homo sapiens), P04156; TR-FRET read-out; inhibition, % at 13.8 µM; 370,000 compounds, 0.43% hits; AID 720596, 2013; in the data active = inhibition above about 24%; also: 0% = median of the test wells and 100% = reference compound wells
# TcdB GH inh: TcdB glycohydrolase inhibitors, primary screen, biochemical, single point, plate reader | Toxin B (Clostridioides difficile), P18177 | TcdB glycohydrolase enzymatic assay | inhibition, % at 9.99 µM | 350,000 compounds, 0.24% hits | AID 652162, 2013; in the data active = inhibition above about 10%
# Active calls of the source: *; nt = no result shown. Shown are actives, neighbours in structure and some others; about 0.82% of the full set was active somewhere.
SMILES,VHR inh abs,PrPC TRFRET,TcdB GH inh
O=C(C[C@@H]1C=C[C@H](NC(=O)C2CC2)[C@@H](CO)O1)NC1CCC1,nt,nt,-1
Cc1cccc2c(=O)c(C(=O)NCCCN3CCOCC3)c[nH]c12,53*,4,nt
c1ccc(CNc2nc(-c3ccccn3)nc3ccccc23)cc1,nt,-4,1
C[C@H](O)C#Cc1cnc2c(c1)C(=O)N([C@H](C)CO)C[C@H](C)[C@H](CN(C)Cc1ccc(-c3ccccc3)cc1)O2,nt,nt,0
COc1cccc(NCc2cc(=O)oc3cc(C)c(O)cc23)c1,52*,-5,3
CCn1c(=S)[nH]c2c(=O)n(C)c(=O)n(C)c21,nt,-6,46*
COn1c(-c2ccc(Cl)cc2)nc2ccc(Cl)cc21,28,2,nt
O=S(=O)(N[C@H]1CC[C@H](CCn2cc(C3(O)CCCC3)nn2)O[C@H]1CO)c1ccc(F)cc1,nt,nt,0
O=C(NCc1ccc(F)cc1)[C@H]1[C@H](CO)[C@H]2Cn3c(cccc3=O)[C@@H]1N2C(=O)Cc1ccccn1,nt,nt,-1
Cc1cccnc1NC(=O)CSc1ncnc2sc(C)c(C)c12,nt,15,0
COc1ccc(CN(C)C[C@H]2Oc3c(NS(=O)(=O)c4ccc(OC)cc4)cccc3C(=O)N([C@@H](C)CO)C[C@H]2C)cc1,nt,nt,2
COc1ccccc1S(=O)(=O)N[C@H]1CC[C@@H](CCNC(=O)C2CCOCC2)O[C@H]1CO,nt,nt,0
O=C(NCc1ccccc1F)C1CCC(CNS(=O)(=O)c2cccc3cccnc23)CC1 (configuration not stated),nt,5,nt
CCOc1ccccc1-n1c(=S)sc2c(=O)n(-c3ccc(F)cc3)c(SCC(=O)O)nc21,27,-6,20*
Cc1cccc(Nc2ccc(C(=O)O)cc2[N+](=O)[O-])c1C,53*,-13,-1
Nc1ccc2nc(-c3cccc(-c4nc5ccc(N)cc5[nH]4)n3)[nH]c2c1,6,4,5
CC(=O)Nc1ccc(NC(=O)Cc2ccc(S(=O)(=O)N3CCCCC3)cc2)cc1,nt,2,13*
COc1ccc(S(=O)(=O)N(C)CC(=O)N2CCCC2)cc1OC,53*,-1,1
CC1(C)Cc2ccccc2-c2nnc(SCC(=O)Nc3ccc4c(c3)OCO4)n21,-13,26*,nt
COc1ccccc1CNC(=O)C(=O)c1cn(CC(=O)N2CCCC2)c2ccccc12,52*,-3,1
CSc1nc2ccc(NC(=O)c3ccco3)cc2s1,36,11,nt
CC(=O)OCC12CC(OC(=O)CC(C)C)C(C)=CC1OC1C(O)C(OC(C)=O)C2(C)C12CO2 (configuration not stated),nt,87*,1
O=C(Nc1ccccc1F)N(Cc1ccc(F)cc1)Cc1nc2ccccc2c(=O)[nH]1,11,5,24*
O=C(Nc1ccc(F)c(Cl)c1)c1cc(C2CCCN(S(=O)(=O)c3ccccc3)C2)on1 (configuration not stated),nt,16,2
CN(c1ccccc1)S(=O)(=O)c1cccc(C(=O)NCCc2ccc(O)c(O)c2)c1,9,17,15*
SMILES,VHR inh abs,PrPC TRFRET,TcdB GH inh
O=C(NCC[C@H]1CC[C@@H](NS(=O)(=O)c2ccc(Cl)cc2)[C@H](CO)O1)Nc1ccc(F)cc1,nt,nt,-1
CCNC(=O)[C@@H]1[C@@H](CO)[C@@H]2Cn3c(ccc(C4=CCCC4)c3=O)[C@H]1N2C(=O)CC,nt,nt,-1
CC(C)(C)c1nc(SCC(=O)Nc2nc3c(s2)CCCC3)c2ccccc2n1,17,2,nt
CN(CC(=O)N1CCCc2c1c(=O)oc1ccc(O)cc21)Cc1ccccc1,14,-11,nt
COc1cc(CN2CC3(CN(C(=O)Nc4cccc(F)c4)C3)c3c(n(C)c4cc(OC)ccc34)[C@@H]2CO)cc(OC)c1,nt,nt,-1
Cc1cc(C(=O)Nc2cccc3c2O[C@@H](CN(C)CC2CC2)[C@@H](C)CN([C@H](C)CO)C3=O)n(C)n1,nt,nt,-1
CSc1nc(-c2ccccc2)c(C#N)c(=O)[nH]1,5,1,3
Cc1ccccc1-c1ccccc1[C@H]1[C@@H](C#N)N(C(=O)c2ccccc2)[C@@H]1CO,nt,nt,2
Cc1ccc(Cl)cc1OCC(=O)NCCOC(=O)Nc1sc(=S)n(C)c1C,55*,-3,nt
C[C@H]1CN([C@@H](C)CO)C(=O)c2cc(NC(=O)Nc3cccc4ccccc34)ccc2O[C@@H]1CN(C)S(=O)(=O)c1ccc(F)cc1,nt,nt,0
CCCNC(=O)N1CCC2(CC1)CN(C(=O)CC)[C@@H](CO)c1[nH]c3cc(OC)ccc3c12,nt,nt,0
COc1ccc(-n2ncc3c2CC(C)(C)CC3NC(=O)CCCN2CCCC2=O)cc1 (configuration not stated),57*,4,0
C[C@@H](NC(=O)[C@@H]1[C@@H](CO)[C@@H]2Cn3c(ccc(-c4ccccc4)c3=O)[C@@H]2N1C)c1ccccc1,nt,nt,1
O=C(CSc1nncc2ccccc12)Nc1ccccc1,0,10,0
CCOc1cc(/C=N/NC(=O)c2cccnc2)ccc1O,17,2,3
C[C@H]1CCCCO[C@H](CN(C)C(=O)Nc2ccc3c(c2)OCO3)[C@@H](C)CN([C@@H](C)CO)C(=O)c2cc(NC(=O)c3ccncc3)ccc2O1,nt,nt,0
CC(=O)N1c2ccc(S(=O)(=O)N3CCCC(C(=O)Nc4ccc(C)cc4)C3)cc2CC1C (configuration not stated),nt,5,0
C[C@@H]1CN([C@@H](C)CO)S(=O)(=O)c2ccc(-c3ccncc3)cc2O[C@@H]1CN(C)Cc1ccc(Oc2ccccc2)cc1,nt,nt,14*
COc1ccccc1-n1c(SCC(=O)O)nc2c(sc(=S)n2-c2ccc(C)c(C)c2)c1=O,-16,7,11*
COc1ccccc1Nc1nnc(SCc2cc(=O)n3ccsc3n2)s1,12,4,15*
FC(F)(F)c1cc(Cl)c2nc(-c3ccccc3)c(Cc3ccsc3)n2c1,nt,0,10*
COc1cnn(-c2ccc(C)cc2)c(=O)c1Br,-3,1,1
CC(C)C#Cc1ccc2c(c1)O[C@H](CN(C)Cc1cncnc1)[C@H](C)CN([C@H](C)CO)S2(=O)=O,nt,nt,0
CC(C)[C@H](NC(=O)OC(C)(C)C)c1cc(C(=O)NCCc2c[nH]c3ccccc23)c(N)s1,nt,5,0
COc1cccc(NC(=O)Nc2ccc3c(c2)C(=O)N(C)[C@H]2CC[C@@H](CC(=O)NCCc4ccccc4)O[C@H]2CO3)c1,nt,nt,1
SMILES,VHR inh abs,PrPC TRFRET,TcdB GH inh
CCOc1cc(/C=C2\CN(C)C/C(=C\c3ccc(O)c(OCC)c3)C2=O)ccc1O,10,-18,-6
C[C@@H]1CCCCO[C@H](CN(C)S(C)(=O)=O)[C@@H](C)CN([C@@H](C)CO)C(=O)c2cc(NC(=O)C3CCCCC3)ccc2O1,nt,nt,0
C[C@@H]1CN([C@@H](C)CO)C(=O)c2cccc(NS(=O)(=O)c3ccc(Cl)cc3)c2O[C@H]1CN(C)C(=O)Nc1ccccc1,nt,nt,-3
Cc1ccc2nc3c(cc2c1)c(C)nn3-c1ccccc1,-29,-8,-4
Cn1ncc(Cl)c1C(=O)N/N=C/c1cccc(OC2CSC2)c1,6,1,23*
CCC(=O)N[C@H]1C=C[C@@H](CC(=O)NCc2cc(F)cc(F)c2)O[C@@H]1CO,nt,nt,0
CCOc1cc(NC(=S)NCC(C)C)c(OCC)cc1NC(=O)c1ccco1,51*,9,nt
CCOC(=O)N1CCC(N(CCN(C)C)C(=S)Nc2cc(Cl)cc(Cl)c2)CC1,4,1,-3
